From PubChem
Hits are enriched below; roughly 1.3% of the tested compounds scored in any of these assays.
S1P2 ag = S1P2 receptor agonists, primary screen, cell-based. 97,000 compounds, 0.46% hits. S1P2-expressing cell line, agonist reporter read-out. AID 729, 2007. activation, % at 4.5 µM; in the data active = activation above about 16%
GALR2 agonist = GALR2 receptor agonists, primary screen, cell-based; 140,000 compounds, 0.48% hits; activation, % (no concentration beside the values); Galanin receptor type 2 (Homo sapiens), O43603; GALR2-expressing cells, agonist activation read-out; AID 803, 2007; in the data active = activation above about 5%, passing the limit was not always enough
Target sequence (O43603 whole entry, looked up): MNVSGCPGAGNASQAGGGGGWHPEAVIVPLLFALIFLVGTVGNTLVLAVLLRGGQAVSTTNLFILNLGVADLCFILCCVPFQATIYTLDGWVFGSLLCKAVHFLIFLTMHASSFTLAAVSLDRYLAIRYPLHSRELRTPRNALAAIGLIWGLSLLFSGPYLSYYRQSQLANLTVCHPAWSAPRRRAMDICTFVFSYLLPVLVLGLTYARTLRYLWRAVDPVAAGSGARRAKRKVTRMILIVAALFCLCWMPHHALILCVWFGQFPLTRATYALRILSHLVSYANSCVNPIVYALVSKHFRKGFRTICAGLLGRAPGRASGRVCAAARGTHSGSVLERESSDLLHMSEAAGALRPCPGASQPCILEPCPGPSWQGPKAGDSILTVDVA
Phagocyt inh = inhibitors of macrophage phagocytosis, primary screen, imaging, J774A.1 cells, IgG beads; J774A.1 macrophage IgG-bead phagocytosis; inhibition, % at 5 µM; 110,000 compounds, 0.07% hits; AID 1029, 2008;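 active = inhibition above the mean of the plate negative controls plus 5 SD, cut at about 13% in these data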;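 note: phagocytic index as fraction of beads internalized from green versus red external bead signal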
S1P2 blocker = human S1P2 receptor antagonists, primary screen, cell-based; Sphingosine 1-phosphate receptor 2 (Homo sapiens), O95136; inhibition, % at 5 µM; 97,000 compounds, 0.21% hits; cell-based S1P2 antagonist assay, inhibition at 5 uM; in the data active = inhibition above about 45%;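 note: CRE beta-lactamase reporter cells expressing human S1P2 stimulated with S1P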
GALR2 blocker = GALR2 antagonists in receptor-expressing cells, primary screen; antagonist mode; AID 828, 2007; inhibition, % at 4 µM; 140,000 compounds, 0.39% hits; Galanin receptor type 2 (Homo sapiens), O43603; in the data active = inhibition above about 27%;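 note: cells stimulated with galanin 1-16 at roughly its EC80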
A number is an active result; n = inactive; x = not tested or not shown; [ ] = dose if it differs, or a comment.

SMILES | S1P2 ag | GALR2 agonist | Phagocyt inh | S1P2 blocker | GALR2 blocker
CCn1c(SCC(=O)Nc2ccccc2)nc2c1c(=O)n(C)c(=O)n2C | n | n | x | n | n
CCN(CC)c1ccc2c(Cl)c(Br)c(=O)oc2c1 | n | n | x | 103.0 | 76.4
CC(C)c1nc2sc3c(NCc4ccco4)ncnc3c2c2c1COC(C)(C)C2 | 19.6 | n | n | n | n
Cc1ccccc1Nc1nc(N)nc(COC(=O)c2cccc(S(=O)(=O)NCc3ccccc3)c2)n1 | x | 5.0 | n | x | n
Cc1ccn2c(Nc3ccccc3C)c(-c3ccncc3)nc2c1 | x | n | n | x | n
CCOC(=O)Cc1c(C)c2ccc(N(CC)CC)cc2oc1=O | 20.3 | 18.9 | n | n | n
Cc1cccc(-n2c(SCc3cc(=O)n4ccsc4n3)nc3ccccc32)c1 | 26.2 | n | x | n | n
NS(=O)(=O)c1ccc(CCNc2ncnc3sccc23)cc1 | n | n | n | n | n
CCOC(=O)c1sc(NN=C(C(=O)OC)C(=O)OC)c(C(=O)OCC)c1C | x | n | n | x | n
N#CC(c1ccc(Cl)cc1)c1ccc2c(C(F)(F)F)cc(C(F)(F)F)nc2n1 (configuration not stated) | n | n | n | 69.3 | n
CCOc1cc(CNCCc2ccc(S(N)(=O)=O)cc2)ccc1OCc1ccc(Cl)cc1 | n | n | x | 61.4 | n
O=C(Cn1cnc2cc(Cl)ccc2c1=O)Nc1ccc2c(c1)OCO2 | n | n | x | n | n
COc1cc2c(cc1OC)C(c1ccc(-c3ccccc3Cl)o1)=NCC2 | 36.9 | n | n | n | n
O=S(=O)(NCCO)c1cccc2cccnc12 | n | n | 49.5[artifact] | n | n
CCC(=O)NNc1ncnc2ccccc12 | x | n | n | x | n
CC1CCN(C(=O)CN(c2ccc(Cl)c(C(F)(F)F)c2)S(C)(=O)=O)CC1 | n | n | 154.7 | n | n
O=C(CSc1nnc2ccccn12)Nc1cccc(-c2nc3ccccc3s2)c1 | x | 5.7 | x | x | n
Cc1ccc(SCc2cc(=O)n3ccsc3n2)c(C)c1 | x | n | n | x | n
Cc1cccc(-n2ncc3c(NC(C)C)ncnc32)c1 | x | n | n | x | 27.0
Cc1c(C(=O)Nc2ccc3c(c2)OCCO3)sc2nc(-c3ccccc3)cn12 | n | n | x | n | n
CCc1ccc2[nH]c3nc(SCC(=O)NNC(=O)c4ccc(C(C)(C)C)cc4)nnc3c2c1 | 17.2 | n | n | n | n
CCCCC(=O)NCc1ccc(Cl)cc1 | x | n | n | x | n
O=[N+]([O-])c1ccccc1Sc1nccn1Cc1ccccc1 | x | n | n | x | n
Cc1cc(N(CC(=O)NC(C)C)S(C)(=O)=O)ccc1Br | x | n | n | x | n
COc1cc2c(cc1OC)C(c1ccc(-c3ccc(Cl)c(Cl)c3)o1)=NCC2 | 18.7 | n | n | n | n
SMILES | S1P2 ag | GALR2 agonist | Phagocyt inh | S1P2 blocker | GALR2 blocker
O=C(COC(=O)c1ccc([N+](=O)[O-])s1)Nc1ncc(C(F)(F)F)cc1Cl | x | n | n | x | n
COc1cc2c(cc1OC)C(c1ccc(-c3ccc(Cl)cc3Cl)o1)=NCC2 | 34.4 | n | x | n | n
N#C/C(=C\c1cn(-c2ccccc2)nc1-c1cc2ccccc2o1)c1nc2ccccc2[nH]1 | x | n | x | x | n
CCCOc1ccc(NC(=O)OC2CCN(C)CC2)cc1 | x | n | n | x | n
COc1ccc(/C=N/NC(=O)c2ccccc2F)cc1CN1CCN(c2ccc(F)cc2)CC1 | x | n | n | x | n
COc1cc(N2CCCC2)c(OC)cc1/C=C(/C#N)c1ccc(F)cc1 | n | n | x | n | n
Cc1oc(-c2ccccc2F)nc1CSCC(=O)NCc1ccc2c(c1)OCO2 | n | n | n | n | n
Cc1ccc(NC2=C/C(=N/S(=O)(=O)c3cccs3)c3ccccc3C2=O)cc1 | x | n | n | x | n
O=C1c2cccc3cccc(c23)C(=O)N1c1nccs1 | n | n | n | n | n
CCOc1ccc(NC(=O)C(c2ccccn2)N(C(=O)CCl)c2ccc(F)cc2)cc1 (configuration not stated) | x | n | n | x | n
C=C(C)CNC(=S)N1CCNC(=O)C1CC(=O)OC (configuration not stated) | x | n | x | x | n
COc1cc(/C=C(\C#N)C(=O)Nc2cccnc2)ccc1OC(C)C | x | n | n | x | n
O=C(Nc1nnc(-c2ccc(Cl)cc2)o1)c1nc2ccccc2s1 | n | n | n | 51.2 | n
Fc1cc(Br)ccc1Nc1nc2ccccc2n2nnnc12 | x | 6.1 | x | x | n
N#CCSc1nnc(-c2ccccc2)c(-c2ccccc2)n1 | 16.4 | n | n | n | n
COc1cc2c(cc1OC)C(c1ccc(-c3cc(Cl)ccc3Cl)o1)=NCC2 | 38.6 | n | n | n | n
c1csc(C2=Nn3c(nnc3-c3ccncc3)SC2)c1 | n | n | x | 49.0 | n
